# Hits are enriched below; roughly 10% of the tested compounds scored in any of these assays.
# BAZ2B block – blocks human BAZ2B; AlphaScreen BAZ2B-H3K14Ac peptide displacement; Q9UIF8; Potency, µM (doses to about 114 µM), without a hit: at the top dose activity change, negative = inhibition, most hits filed as inhibitors; 360,000 compounds, 4.4% hits; AID 504333; further: potency means the concentration at half of the fitted maximal effect; on the % scale 0 is the no-effect control and ±100 the full control effect; nearly all actives have a fitted effect of over 60% in size
#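 BAZ2B (50 nM) with biotin-H3(5-23)K14Ac peptide (50 nM) in PBS pH 7.4, 0.01% Tween-20, preformed 30 min, then compound 30 min at room temperature; top concentration 110uM. AlphaScreen streptavidin donor/nickel chelate acceptor beads (10 ug/mL final), 20 min dark, signal read.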
# G9a inh – blocks human histone lysine methyltransferase G9a | Q96KQ7 | G9a H3K9 monomethylation, AlphaScreen, 2 h | Potency, µM (titrated, usually from 102 µM), for inactives: top-dose activity, negative = inhibition, actives largely listed as inhibitors | 350,000 compounds, 8.8% hits | AID 504332; further: potency means the concentration at half of the fitted maximal effect; on the % scale 0 is the no-effect control and ±100 the full control effect; nearly all actives have a fitted effect of over 75% in size
#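 Using a bead-based AlphaScreen, monomethylated H3K9 product from 2 h room-temperature reactions (G9a 20 nM, peptide 500 nM, SAM 20 uM) was detected with 0.5 ug/mL rabbit anti-H3K9me1 antibody.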
# Six1-Eya2 blk – Six1/Eya2 interaction inhibition; activity change, % (concentration not given with the values); AlphaScreen GST-Six1/His-Eya2 binding, biochemical; stronger effect = lower value; Q15475+O00167; AID 651725; 360,000 compounds, 0.56% hits; in the data active means activity change below about -65%; inconclusive means mostly about -30% to -63%; further: on the % scale 0 is the no-effect control and ±100 the full control effect
# Target sequence (O00167 whole entry, looked up): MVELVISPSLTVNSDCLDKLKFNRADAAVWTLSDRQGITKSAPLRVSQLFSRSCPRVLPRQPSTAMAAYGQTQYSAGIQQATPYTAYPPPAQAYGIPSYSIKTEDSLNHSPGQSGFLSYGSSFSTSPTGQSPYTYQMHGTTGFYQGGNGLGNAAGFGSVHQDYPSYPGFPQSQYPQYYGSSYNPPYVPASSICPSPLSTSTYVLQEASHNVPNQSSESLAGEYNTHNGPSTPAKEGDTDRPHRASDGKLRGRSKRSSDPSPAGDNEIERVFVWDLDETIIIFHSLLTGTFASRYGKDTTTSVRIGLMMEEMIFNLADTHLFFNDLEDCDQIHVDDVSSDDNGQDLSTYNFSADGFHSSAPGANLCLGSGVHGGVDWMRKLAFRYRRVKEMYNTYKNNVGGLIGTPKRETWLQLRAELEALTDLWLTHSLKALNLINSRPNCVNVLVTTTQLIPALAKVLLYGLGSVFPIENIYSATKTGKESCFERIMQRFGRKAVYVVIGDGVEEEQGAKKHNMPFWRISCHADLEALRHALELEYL
# Target sequence (Q15475 whole entry, looked up): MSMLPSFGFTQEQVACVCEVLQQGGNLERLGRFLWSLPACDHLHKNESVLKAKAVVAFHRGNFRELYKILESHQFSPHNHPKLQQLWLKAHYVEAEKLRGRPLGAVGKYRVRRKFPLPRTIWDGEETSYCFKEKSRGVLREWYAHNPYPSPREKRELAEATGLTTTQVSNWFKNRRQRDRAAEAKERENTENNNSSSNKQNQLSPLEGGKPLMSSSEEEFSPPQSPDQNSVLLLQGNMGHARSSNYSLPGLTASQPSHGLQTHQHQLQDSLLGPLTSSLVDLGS
#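 Homogeneous AlphaScreen proximity assay pairing GST-Six1 with His-tagged Eya2 (added as 5X mix: 250 nM and 500 nM) in 50 mM Tris pH 8.0, 300 mM NaCl, 1 mM TCEP. Glutathione donor and nickel acceptor beads; 1 h, 37 °C, dark.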
# JMJD2A Tudor inh – inhibitors of human JMJD2A Tudor domain; O75164; AlphaScreen JMJD2A-Tudor / H3K4me3 peptide binding; Potency, µM (titrated, usually from 114 µM), inactives show top-dose activity change, negative = inhibition, most hits filed as inhibitors; 390,000 compounds, 4.4% hits; AID 504339; further: potency means the concentration at half of the fitted maximal effect; on the % scale 0 is the no-effect control and ±100 the full control effect; nearly all actives have a fitted effect of over 50% in size
# HP1b binding inh – HP1-beta chromodomain-methylated histone interaction inhibition; P83916; AlphaScreen HP1-beta / biotin-H3K9me3 peptide binding; Potency, µM (highest dose often 114 µM), for the others: at the highest dose activity change, negative = inhibition, hits mostly inhibitors; 390,000 compounds, 0.56% hits; AID 540317; further: potency means the concentration at half of the fitted maximal effect; nearly all actives have a fitted effect of over 70% in size
#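 AlphaScreen: HP1-beta (50 nM) preformed 30 min with biotin-H3(1-18)K9me3 peptide (50 nM) in PBS pH 7.4, 0.01% Tween-20. Compound added for 30 min at RT, then streptavidin donor/nickel chelate acceptor beads (10 ug/mL) for 30 min.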
# CtBP-E1A inh – CtBP/E1A binding inhibition | activity change, % (test concentration not listed) | AID 651724 | AlphaScreen GST-E1A/His-CtBP binding, 1536-well; stronger effect = lower value | 340,000 compounds, 0.49% hits; in the data active means activity change below about -65%; inconclusive means mostly about -30% to -63%; further: on the % scale 0 is the no-effect control and ±100 the full control effect
#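 Protein mix (5X: 125 nM each GST-E1A, His-CtBP) was incubated with pinned compound 2 h at 37 deg C in dark, in 50 mM Tris pH 8.0 buffer with 300 mM NaCl. Glutathione donor and nickel acceptor beads followed; AlphaScreen signal read after 1 h.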
# An asterisk follows results filed as active; ? = inconclusive; nt = no result given; [ ] = remark or other dose. Unless noted, the call rests on the fitted dose curve; in most records, active means well fitted inhibition curve with a large enough effect; inconclusive means small, poorly fitted or top-dose-only effect; inactive means no such curve, though single readings can be large or run the other way.
SMILES,BAZ2B block,G9a inh,Six1-Eya2 blk,JMJD2A Tudor inh,HP1b binding inh,CtBP-E1A inh
COc1ccc(S(=O)(=O)N2CCCCC2)cc1,10.3%,25.1%[59 µM],4.8,-4.2%,37.3%,2.7
Cn1cc(C(c2ccccn2)c2cn(C)c3ccccc23)c2ccccc21,35.5µM*,11.3%[12.7 µM],?,22.4µM*,?,?
C/C(=N\NC(=O)CSCc1ccccc1Cl)c1cc(O)ccc1O,39.8µM*,nt,?,?,?,-23.7
O=C(NCc1ccccc1)/C(=C\c1ccccc1)NC(=O)c1ccco1,-11.3%,26.5%,1.4,-20.3%,20.6%,2.0
Cc1ccc(OCC(=O)Nc2nc(C)c(Cl)cc2Cl)c([N+](=O)[O-])n1,-0.5%,-6.7%[12.7 µM],-0.1,-6.4%,44.8%,nt
O=C(CSC(=S)N1CCOCC1)Nc1nc(=O)c2ccccc2s1,-2.4%,3.98µM*,nt,nt,nt,nt
O=C(NCc1cccc(F)c1)C1CCN(c2nn3cc(-c4ccc(F)cc4)nc3s2)CC1,4.4%,1.3%[59 µM],nt,-10.9%,5.0%,nt
CN1CCN(C(=O)C[C@@H]2C[C@H]3c4cc(NC(=O)c5cccnc5)ccc4O[C@H]3[C@H](CO)O2)CC1,nt,nt,5.8,nt,nt,6.3
CC(C)(C)C(=O)CSc1nc2ncc(Br)cc2[nH]1,-13.7%,50.1µM*,-17.0,?,53.9%,-7.2
O=c1oc2ccccc2nc1/C=C(O)/C=C/c1ccc(F)cc1,50.1µM*,44.7µM*,-11.8,?,21.3%,-7.8
O=C(c1ccccc1F)N1CCN(CC2CC3C=CC2C3)CC1 (stereo not given),56.2µM*,?,7.6,3.98µM*,?,7.1
Cc1cc(NS(=O)(=O)c2ccc(NC(=O)c3cnc(Cl)c(Cl)c3)cc2)nc(C)n1,8.4%,-3.7%[12.7 µM],-90.8*,3.9%,18.8%,nt
Cc1cc(O)c(C(=O)/C=C/c2ccccc2O)c(=O)o1,?,50.1µM*,-2.3,?,2.2%,nt
O=C(c1ccccc1)c1nn(-c2ccccc2)c2nnc(Cc3ccccc3)c(=O)n12,-25.1%,10µM*,-12.6,?,8.0%,-21.8
CCCN1C2=C(C(=O)CC(C)(C)C2)C(c2ccc(F)cc2)C2=C1c1ccccc1C2=O (stereo not given),?,11.2µM*,-6.2,-29.6%,?,-8.1
CCN1CCc2nc(N)oc2CC1,6.2%,23.8µM*,-2.8,-7.9%,47.1%,1.7
COC(=O)[C@@]1(Cc2ccc(F)cc2)[C@H]2c3cc(C(=O)N(C)C)n(CCc4ccc(OC)c(Br)c4)c3C[C@H]2CN1C(=O)c1ccccc1,?,25.1µM*,-7.6,?,1.3%,-0.7
COc1ccc(-c2nc(-c3ccccc3)c(-c3ccccc3)[nH]2)cc1Br,-3.7%,-29.2%[59 µM],nt,-9.6%,23.4%,nt
CCn1c(/C=C/Nc2ccccc2)[n+](CC)c2cc(Cl)c(Cl)cc21,9.4%,?,?,-18.4%,27.7%,-26.6
N#CC1=C(N)C(C#N)(C#N)C(c2cccnc2)C2COCC=C12 (stereo not given),16.7%,?,0.9,-9.4%[57.1 µM],63.8%,1.2
COc1ccc(NC(=O)CSc2nnc(NC(C)=O)s2)c([N+](=O)[O-])c1,-12.3%,nt,7.6,-12.0%,4.5%,5.9
O=C(NCCc1ccccc1Cl)c1ccc2c(c1)nc1n2CCOC1,1.9%,-4.6%[59 µM],nt,-0.3%,27.7%[57 µM],nt
O=C1CN(S(=O)(=O)c2cccc(C(=O)O)c2)c2ccccc2N1,4.8%,50.1µM*,-20.2,-6.9%,6.7%,-0.4
CSc1cccc(NC(=O)CN2C(=O)COc3ccc(Cl)cc32)c1,2.7%,7.4%[59 µM],nt,-0.7%,27.8%,nt
S=C(Nc1ccccc1)c1ccccn1,35.5µM*,13.0%[12.7 µM],-84.3*,56.2µM*,?,-75.4*
SMILES,BAZ2B block,G9a inh,Six1-Eya2 blk,JMJD2A Tudor inh,HP1b binding inh,CtBP-E1A inh
CS(=O)(=O)c1ccc(Cl)c(NC(=O)CSc2nnc3n2CCCCC3)c1,nt,nt,5.7,nt,nt,2.2
Cc1ccc(Nc2nc(C)cc(C)n2)c(Br)c1,23.1%,33.4%,14.6,45.4%,74.9%,12.9
CC(=O)c1cccc(NC(=O)c2cccc3c(-c4cccc(C(N)=O)c4)coc23)c1,nt,nt,-18.4,nt,nt,?
CN(C(=O)c1cc(COc2ccc(F)cc2Cl)on1)C1CCOC1 (stereo not given),nt,nt,-0.4,nt,nt,4.2
OC(CNCC1CCCO1)COc1ccc(OCC(O)CNCC2CCCO2)cc1 (stereo not given),4.3%,1.6%[59 µM],-0.2,5.6%,7.1%,-3.6
COc1ccc(NC(=O)C2CC(c3cc(OC)c(OC)c(OC)c3)=NO2)cc1OC (stereo not given),-29.7%,?,-11.1,-28.2%,-3.6%,-6.5
CC(=NNC(=O)c1ccncc1)c1ccc(O)cc1O,nt,nt,?,-24.8%,66.6%,-75.8*
O=[N+]([O-])c1ccc(OCCCCN2CCCCC2)cc1,-0.4%,?,1.3,3.6%,30.7%,-16.4
O=C(CNC(=O)c1ccc(-c2ccccc2)cc1)OC(C(=O)Nc1cc(C(F)(F)F)ccc1Cl)c1ccccc1 (stereo not given),nt,nt,nt,-7.5%,nt,nt
O=c1[nH]c2cc3ccccc3cc2nc1-c1nnnn1Cc1ccccc1,nt,nt,-26.8,nt,nt,-11.2
O=[N+]([O-])c1ccc(/C([O-])=C(/C(=S)Nc2ccccc2F)[n+]2ccccc2)cc1,-35.4%,50.1µM*,14.7,-25.8%,-6.4%[57 µM],-6.0
Cc1ccc2oc3c(c(=O)c2c1)C(c1cccc(O)c1)N(CCCN1CCOCC1)C3=O (stereo not given),-2.4%,-1.5%[59 µM],nt,-9.6%,4.0%,nt
S=C1NCCOCCNC(=S)NCCOCCOCCOCCN1,7.1%,9.2%[59 µM],2.7,-17.7%[57.1 µM],40.0%,3.5
Nc1ncnc2nc(SCC(=O)Nc3cccc(C(F)(F)F)c3)[nH]c12,-14.9%,35.5µM*,-7.4,-13.8%,29.2%,-1.1
COc1n[nH]c(C(=O)Nc2nc3ccccc3s2)c1[N+](=O)[O-],56.2µM*,14.1µM*,-9.4,-27.5%,29.5%,-4.8
O=C(NCCOCCO)C(=O)Nc1c2c(nn1-c1ccc(F)cc1)CSC2,-2.7%,12.6µM*,nt,-1.6%,-6.6%,nt
CCC(C(=O)Nc1ccccc1)n1nc(-c2cc(C)ccc2C)ccc1=O (stereo not given),-13.8%,-3.7%[59 µM],nt,-22.3%,13.2%,nt
CCOC(=O)C1=CCC(C(C)(C)C)N(S(=O)(=O)c2ccc(C)cc2)C1 (stereo not given),nt,nt,9.2,nt,nt,10.9
COc1ccc(CCNC(=O)c2ccc(-c3ccc([N+](=O)[O-])cc3Cl)o2)cc1,-34.0%,35.5µM*,?,?,-12.0%,-0.8
COCC(=O)N1CCC2(CCCN(Cc3cc(C(F)(F)F)cc(C(F)(F)F)c3)C2)CC1,nt,1.0%[12.7 µM],nt,nt,nt,nt
CCCn1cnc2cc(NCc3cccs3)ccc21,?,17.8µM*,0.6,?,-1.3%,-2.9
